Out of some 300,000 compounds screened, about 2,300 (0.77%) were called active.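 Rule for the calls: active = more than half of replicate wells show activity change below -50%, luminescence cut by over half; inconclusive = some wells, but at most half, below -50%; inactive = no replicate well below -50%.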 Shown is part of a subset that was picked to be rich in actives.
Assay: HSF1 inhibitors in luciferase reporter cells, primary screen, cell-based, NIH3T3, luminescence (AID 2098);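 note: luciferase reports HSF-1 transcriptional activity via heat shock element; 0% = median of DMSO wells and -100% = zero luminescence signal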
Conditions: NIH3T3-HGL HSE-luciferase, MG132-induced, luminescence 8 h; stronger effect = lower value; screened at 7.5 µM (by protocol)

Activity change, negative = inhibition, inactive:
O=C(COC(=O)Cn1[nH]c(=O)c2ccccc2c1=O)Nc1c(Cl)cccc1C(F)(F)F -1.35%
O=C(NCCCN1CCCC1=O)c1ccc(S(=O)(=O)Nc2ccccc2)cc1 4.74%
CCn1ccnc1CN(C)C(=O)c1cc(COc2ccc(-n3cncn3)cc2)on1 -9.56%
CCOc1ccc(N(CC(=O)NC2CCCCCC2)S(=O)(=O)c2c(C)[nH]c(=O)[nH]c2=O)cc1 -0.37%
O=C(CCCO)N/N=C/c1cc(Br)ccc1O -13.7%
CCOC(=O)c1c(C)[nH]c(C(=O)OCC(=O)c2ccc(OC)cc2OC)c1C 1.38%
O=[N+]([O-])c1ccc(O)c(/C=N/Nc2ccccc2[N+](=O)[O-])c1 2.12%
CN(C)CCCNC(=S)N1CCC(c2nc3ccccc3[nH]2)CC1 -2.77%
N#CC1=C(N)Oc2[nH]c(=S)[nH]c(=O)c2C12C(=O)Nc1ccccc12 (stereo not given) -4.51%
CC(=O)N/C(=C\c1ccccc1)C(=O)OC(C)C(=O)N(C)c1ccccc1 (stereo not given) 1.34%
COc1ccccc1CNS(=O)(=O)c1cc2c3c(c1)CCC(=O)N3CCC2 -0.185%
CCN(CC(=O)Nc1ccc(NC(C)=O)cc1)C(=O)C1CC(=O)N(Cc2ccc(C)cc2)C1 (stereo not given) -0.586%
COCCN(C(=O)COC(=O)Cc1cccc(OC)c1)c1c(N)n(Cc2ccccc2)c(=O)[nH]c1=O -2.09%
Cc1ccc(C(=O)CN2C(=O)NC3(CCc4ccccc43)C2=O)c(C)c1 (stereo not given) 6.44%
CN1CCN(C(=O)C2C3C=CC(C3)C2C(=O)O)CC1 (stereo not given) -0.614%
Cc1nc2ccccc2c(=O)n1NC(=O)c1ccc(Cl)c([N+](=O)[O-])c1 1.5%
COc1ccc(CCNC(=O)Cc2ccc(C)cc2)cc1OC -5.1%
C=CCOC(=O)C1=C[C@H](c2ccc(Br)cc2)C[C@H](OCCCCO)O1 -3.77%
N#CCCN(C(=O)COC(=O)c1ccc(S(=O)(=O)N2CCCCCC2)cc1)c1ccccc1 0.525%
O=C1[C@H]2[C@@H](c3ccc(Cl)cc3)N3C(=O)N(c4cccc(F)c4)C(=O)[C@@]3(Cc3ccccc3)[C@H]2C(=O)N1C1CCCCC1 8.08%
Cc1ccc(CNS(=O)(=O)CCNC(=O)c2ccccc2)cc1 -2.85%
COc1ccc(-c2nnc(SCC(=O)Nc3cccnc3Cl)n2C)cc1 -3.85%
COc1ccccc1NC(=O)C(C)OC(=O)CC1CCCC1 (stereo not given) -4.1%
COC(=O)c1ccc(COC(=O)C2CCN(S(=O)(=O)c3c(Cl)cccc3Cl)CC2)o1 5.96%
CCC(=O)N1c2ccccc2NC2=C(C(=O)CCC2)C1c1ccco1 (stereo not given) -0.999%
Cc1csc(SCC(=O)Nc2sccc2C#N)n1 9.14%
O=C(Nc1ccccc1)/C(=C/c1ccc([N+](=O)[O-])cc1)NC(=O)c1ccccc1 -11.2%
CCOC(=O)N1CCN(C(c2cccnc2)c2ccc3cccnc3c2O)CC1 (stereo not given) 26.3%
Cc1sc(NC(=O)c2ccc3ncsc3c2)c(C(N)=O)c1C 18.5%
O=C(Nc1ncccc1O)c1ccc(C(=O)c2ccccc2)cc1 -2.64%
O=C(CCC1CCCCC1)Nc1cc(C(F)(F)F)ccc1N1CCOCC1 3.1%
COc1ccccc1C(c1nnnn1CC1CCCO1)N1CCN(c2ccccc2)CC1 (stereo not given) -0.551%
CC(=O)Nc1cccc(C(=O)OCC(=O)NCc2cc(C)c(O)c(C)c2)c1 9.36%
COc1ccc(C(=O)O/N=C(\N)c2ccccn2)cc1[N+](=O)[O-] 12.7%
Brc1ccc2nc(N3CCCC3)sc2c1 22%
O=C(COC(=O)Cc1c[nH]c2ccccc12)NCCc1ccccc1 -4.81%
O=C1CCCCC1Sc1ccc(Cl)cc1[N+](=O)[O-] (stereo not given) 3.95%
O=C(NCC1(N2CCCCC2)CCCCC1)c1ccc(NS(=O)(=O)c2ccc(F)cc2)cc1 -3.19%
CC(C)n1cnc2c(Nc3cccc(Cl)c3)nc(N(CCO)CCCO)nc21 -11.1%
Cc1cccc(NC(=O)Nc2ccc(OCc3ccccc3)cc2)n1 1.3%
COCOc1cc(O)c(C(=O)/C=C/c2ccc(OCOC)c(OCOC)c2)c(OCOC)c1 23.1%
COc1ccc(C2/C=C\CN(S(=O)(=O)c3cccs3)CC(=O)N2Cc2ccc(F)cc2)cc1 (stereo not given) 3.97%
O=C(CCCN=C1NS(=O)(=O)c2ccccc21)OCC(=O)c1ccc(F)c(F)c1 -2.57%
Cc1ccc(C(CNC(=O)Nc2ccccc2)N2CCN(C)CC2)cc1 (stereo not given) -9.11%
O=C(NCc1ccccc1Cl)C1CCN(c2ncnc3c2nc2n3CCCCC2)CC1 -6.69%
Cc1ccc(S(=O)(=O)NC(C)C(=O)NCc2ccc(Cl)cc2)cc1 (stereo not given) -3.78%
O=C(Nc1ccccc1Cl)Nn1cnnc1 -3.45%
O=C(O)CCn1c(Cc2ccccc2)nc2ccccc21 0.662%
CCC(=O)c1ccc(OCC(=O)OCC(=O)NC2CCCCCC2)cc1 -9.22%
COc1ccc(OCc2cccc(C(=O)N3CCCC3)c2)cc1 -11%
NS(=O)(=O)c1ccc(CNC(=O)c2cccc(Oc3ccccc3)c2)cc1 -1.65%
O=C(Cn1c(=O)n(Cc2ccco2)c(=O)c2ccccc21)NCC1CCCO1 (stereo not given) 0.503%
CN(Cc1c(F)cccc1Cl)C(=O)CNC(=O)c1ccc2c(c1)OCO2 2.65%
Cn1c(SCC(=O)c2ccccc2)ncc(C(=O)Nc2ccc(F)cc2)c1=O 3.83%
CC1(c2ccc(Cl)cc2Cl)NC(=O)N(CC(=O)Nc2cccnc2Cl)C1=O (stereo not given) 1.88%
COc1cc(C2C(C(=O)c3cccs3)=C(O)C(=O)N2CCN2CCOCC2)ccc1OCCC(C)C (stereo not given) -1.71%
Cc1ccc(S(=O)(=O)NCCC(=O)OCC(=O)N(C)c2ccccc2)cc1 7.6%
Cn1c(=O)c2ccccc2n(CC(=O)Nc2ccc3c(c2)OCCO3)c1=O -3.8%
Cc1cccc(C(=O)Nc2nnc(S(=O)(=O)N3CCCCCC3)s2)c1 -1.91%
CCC1(c2ccccc2)NC(=O)N(CC(=O)c2ccc3c(c2)OCO3)C1=O (stereo not given) 1.78%
O=C(COC(=O)c1cccc(Cl)c1)Nc1ccc2[nH]c(=O)[nH]c2c1 -4.05%
COc1ccc2oc(C(=O)OCC(=O)N(CC(C)C)c3c(N)n(Cc4ccccc4)c(=O)[nH]c3=O)c(C)c2c1 1.6%
NS(=O)(=O)c1ccc(CCNc2nc(C(F)(F)F)nc3ccccc23)cc1 -2.88%
O=C(NCCc1ccco1)C(=O)NCCC1CCCCN1S(=O)(=O)c1ccccc1 (stereo not given) 1.49%
COc1cccc(OC)c1C(=O)Nc1sc2c(c1C(N)=O)CCCC2 -3.68%
CCOc1cc(C(=O)Nc2ncccn2)cc(OCC)c1OCC -4.41%
O=C(NCc1ccccc1)c1onc(CSc2ccncc2)c1C(=O)NCc1ccccc1 -22.7%
CCOc1ccc(C2=CC(c3ccccc3)n3ncnc3N2)cc1 (stereo not given) -4.36%
Cc1ccc(C2(C)NC(=O)N(CC(=O)Nc3ccccc3C(=O)N3CCCCC3)C2=O)cc1 (stereo not given) 10.1%
COc1ccc(CN2[C@@H](CC(=O)O)c3cc(F)ccc3S2(=O)=O)cc1 -5.27%
Cc1sc2nc(CSCC(=O)NC3CCCCC3)[nH]c(=O)c2c1C 16.5%
Cc1cccc(C(=O)NNC(=O)c2cccc([N+](=O)[O-])c2)c1 -3.12%
Cc1ccc(Cl)c(OCC(=O)N(C)CC(=O)Nc2ccc(N3CCOCC3)cc2)c1 4.7%

Activity change, negative = inhibition, active:
CC1CCN(c2c(NCc3ccc(C(=O)NCc4ccccc4)cc3)c(=O)c2=O)CC1 -69.2%
CCOc1ccc2nc(NC(=O)c3cc([N+](=O)[O-])ccc3N3CCOCC3)sc2c1 -61.5%
Cc1ccc(C)c(N2CCN(C(=O)CCCCCn3c(=S)[nH]c4ccc(N5CCOCC5)cc4c3=O)CC2)c1 -73.3%
COC(=O)c1nc(NC(=O)c2ccc(C(C)(C)C)cc2)n[nH]1 -75.2%
Cn1c(=N)n(CC(O)c2ccccc2)c2ccccc21 (stereo not given) -64.8%
O=C(Nc1ccccc1Cl)/C(Cl)=C(\Cl)S(=O)c1ccccc1 (stereo not given) -63.2%
CCN(CC(=O)N1CCCC1)S(=O)(=O)c1ccc(F)cc1 -65.5%
N#CC1=C(N)Oc2n[nH]c(CSc3ccccc3)c2C12C(=O)Nc1ccccc12 (stereo not given) -57.8%
O=C(Nc1cccc2ncccc12)C(Cl)(Cl)Cl -59.5%
C/C(=N\Nc1nncc2ccccc12)c1ccc(Cl)c([N+](=O)[O-])c1 -54.9%
COc1ccc(C)cc1S(=O)(=O)Nc1cc2c3c(c1)CCC(=O)N3CCC2 -68.5%
O=S(=O)(Nc1ccc(O)c2ccccc12)c1ccc(OC(F)(F)F)cc1 -59.7%
O=C(Nc1nnc(S(=O)(=O)N2CCCCCC2)s1)c1cccc(Br)c1 -56%
Oc1ccc(Br)cc1/C=N/Nc1ccccn1 -72.1%
COc1ccc(/C=N/NC(=O)c2ccc3c(c2)OCCO3)c(OC)c1 -61%
CCC(C)(NC(=O)c1ccccn1)C(=O)NC1CCCCC1 (stereo not given) -54.6%
Cc1cccc(NC(=O)c2nc(S(=O)(=O)Cc3ccccc3)ncc2Cl)c1 -83.8%
